For assay [1], the target named is Estrogen receptor beta (Homo sapiens) (UniProt Q92731). Description: qHTS assay to identify small molecule agonists of the estrogen receptor beta (ER-beta) signaling pathway (AID 1259377; active means well fitted activation curve with a large enough effect in the signal ratio in the repeat runs, not every such curve was filed as active; the % refers to the signal ratio). The method in brief: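 Screening used GripTite ER-beta-UAS-bla cells held in 2% charcoal-stripped FBS medium. After overnight (16 hr) compound incubation at 37C, beta-lactamase activity was detected with a FRET substrate by fluorescence.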
Sequence of Estrogen receptor beta (Homo sapiens) (Q92731 whole entry, looked up): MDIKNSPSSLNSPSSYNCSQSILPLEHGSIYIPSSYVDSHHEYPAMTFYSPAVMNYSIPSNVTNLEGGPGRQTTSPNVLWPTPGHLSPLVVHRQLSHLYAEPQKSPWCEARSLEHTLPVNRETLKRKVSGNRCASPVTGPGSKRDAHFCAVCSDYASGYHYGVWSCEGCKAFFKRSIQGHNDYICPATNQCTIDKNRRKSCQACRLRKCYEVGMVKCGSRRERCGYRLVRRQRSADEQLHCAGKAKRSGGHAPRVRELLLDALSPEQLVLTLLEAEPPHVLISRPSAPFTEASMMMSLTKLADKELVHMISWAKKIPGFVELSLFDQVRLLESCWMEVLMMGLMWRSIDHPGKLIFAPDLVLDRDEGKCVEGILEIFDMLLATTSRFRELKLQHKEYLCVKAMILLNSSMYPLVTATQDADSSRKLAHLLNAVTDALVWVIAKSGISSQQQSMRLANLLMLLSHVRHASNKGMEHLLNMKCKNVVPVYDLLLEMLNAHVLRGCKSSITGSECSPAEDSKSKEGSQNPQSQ
A general note: Quantitative high-throughput screening tests each substance at several concentrations.

Assay [2] shares this target. The experiment in a line: qHTS assay to identify small molecule antagonists of the estrogen receptor beta (ER-beta) signaling pathway (AID 1259378; active means well fitted inhibition curve with a large enough effect in the signal ratio in the repeat runs, not every such curve was filed as active; the % refers to the signal ratio; further: potency means the concentration at half of the fitted maximal effect). In outline: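 Antagonist mode: compounds added to beta-lactamase reporter HEK293T ER-beta-UAS cells stimulated with E2 (1nM final), 16 hr at 37C. LiveBLAzer B/G FRET substrate, 2 hours room temperature, fluorescence read-out.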

The nature of assay [3]: qHTS assay to identify small molecule agonists of the androgen receptor (AR) signaling pathway in the presence of an antagonist - cell viability counter screen (AID 1259379). Further: nearly all actives have a fitted effect of over 25% in size. Further: potency means the concentration at half of the fitted maximal effect.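 On activity change, negative = cytotoxicity: MDA-kb2 human breast cancer cells carrying an MMTV luciferase reporter; series mostly up to about 92 µM.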 The method in brief:
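Seed MDA-kb2 at 3,000 cells/well; incubate 5 hr, 37C, 0% CO2. Add nilutamide to 3.0uM final, then pin compounds at 15 concentrations. Incubate 16 hr. Add CellTiter-Fluor at 15 hr, read fluorescence after 1 hr.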

Assay [4] can be described thus: qHTS assay to identify small molecule agonists of the estrogen receptor beta (ER-beta) signaling pathway - cell viability counter screen (AID 1259380). Further: nearly all actives have a fitted effect of over 30% in size. Further: potency means the concentration at half of the fitted maximal effect. In outline: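 CellTiter-Glo read, 30 min RT, same wells as bla assay; cells ER-beta-UAS-bla HEK293T; 16 hr compound, 37C; medium 2% charcoal-stripped FBS.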
The nature of assay [5]: qHTS assay to identify small molecule antagonists of the estrogen receptor beta (ER-beta) signaling pathway - cell viability counter screen (AID 1259382). Further: nearly all actives have a fitted effect of over 55% in size. Further: potency means the concentration at half of the fitted maximal effect.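 On activity change, negative = cytotoxicity: HEK293T cells carrying ER-beta-UAS-bla reporter stimulated with estradiol; series mostly up to about 92 µM.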 In outline:
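In this multiplexed counter screen, cells were seeded at 2,000 per well in medium with 2% charcoal-stripped FBS and incubated 6 hr before compound and 1nM final E2 were added. Sixteen hours later, ATP-based luminescence reported viability.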

The target of assay [6] is Estrogen receptor (Homo sapiens) (UniProt P03372). The experiment in a line: qHTS assay to identify small molecule agonists of the estrogen receptor alpha (ER-alpha) signaling pathway in the presence of an antagonist (AID 1259383; calls by dose curve; further: top concentration of the series differs between compounds; nearly all actives have a fitted effect of over 15% in size). The method in brief:
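Stably transfected VM7Luc4E2 reporter cells, kept 5 days in charcoal-stripped serum, received ICI-182,780 at 10.0nM final before compound addition. Following 22hr incubation at 37C and 5% CO2, luciferase signal was read by luminescence.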

For assay [7], the target named is Thyrotropin receptor (Homo sapiens) (UniProt P16473). Description: qHTS assay to identify small molecule antagonists of the thyroid stimulating hormone receptor (TSHR) signaling pathway (AID 1259385; calls by dose curve; further: nearly all actives have a fitted effect of over 20% in size). The method in brief: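 Antagonist mode: compound-treated TSHR-expressing HEK293 cells were stimulated with 1.5 ng/mL TSH (final) in presence of Ro20-1724 for 30 min at RT. HTRF cAMP detection after 1 h; each compound tested at 15 concentrations, triplicate.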
Sequence of Thyrotropin receptor (Homo sapiens) (P16473 whole entry, looked up): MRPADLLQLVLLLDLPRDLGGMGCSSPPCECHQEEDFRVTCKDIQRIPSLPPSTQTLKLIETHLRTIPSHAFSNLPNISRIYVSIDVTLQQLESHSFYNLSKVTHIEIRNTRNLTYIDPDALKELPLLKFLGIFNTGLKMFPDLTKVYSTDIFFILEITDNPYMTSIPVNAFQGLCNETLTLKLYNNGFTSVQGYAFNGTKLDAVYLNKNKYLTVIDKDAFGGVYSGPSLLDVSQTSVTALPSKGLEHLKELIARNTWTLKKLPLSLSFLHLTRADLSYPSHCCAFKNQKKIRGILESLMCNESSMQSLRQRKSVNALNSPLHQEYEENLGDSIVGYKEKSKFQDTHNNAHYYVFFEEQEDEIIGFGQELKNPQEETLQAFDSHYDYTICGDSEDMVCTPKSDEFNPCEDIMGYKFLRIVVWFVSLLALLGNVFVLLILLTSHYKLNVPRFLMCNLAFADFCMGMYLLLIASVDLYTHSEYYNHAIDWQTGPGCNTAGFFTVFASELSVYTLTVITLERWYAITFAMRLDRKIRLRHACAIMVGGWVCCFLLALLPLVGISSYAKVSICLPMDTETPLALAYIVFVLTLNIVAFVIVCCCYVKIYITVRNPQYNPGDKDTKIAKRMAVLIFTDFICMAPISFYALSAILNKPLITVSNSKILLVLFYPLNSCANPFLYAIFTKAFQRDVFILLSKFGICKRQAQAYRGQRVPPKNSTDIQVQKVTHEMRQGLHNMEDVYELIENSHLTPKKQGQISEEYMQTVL

A short description of assay [8]: qHTS assay to identify small molecule agonists of the estrogen receptor alpha (ER-alpha) signaling pathway in the presence of an antagonist - cell viability counter screen (AID 1259386).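 Further: cells exposed to compounds for 22 h at 37 °C before the viability read; nearly all actives have a fitted effect of over 30% in size.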 Further: potency means the concentration at half of the fitted maximal effect. On activity change, negative = cytotoxicity: series mostly up to about 92 µM. In outline:
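Viability counter screen using VM7Luc4E2 (full-length ER-alpha, four ERE-luciferase). The cells were treated with compounds alongside ICI-182,780 10.0nM for 22hr, and live-cell protease fluorescence was quantified with CellTiter-Fluor.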

Assay [9] in a line: qHTS assay to identify small molecule agonists or antagonists of the thyroid stimulating hormone receptor (TSHR) signaling pathway - wild type cell line counter screen (AID 1259384; calls by dose curve). In outline:
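Counter screen in untransfected Hek293: compounds (15-point titration, triplicate) plus phosphodiesterase inhibitor Ro20-1724 added after 18 h plating; 30 min RT. Intracellular cAMP via competitive d2/cryptate immunoassay, 1 h incubation.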

The target of assay [10] is Androgen receptor (Homo sapiens) (UniProt P10275). The experiment in a line: qHTS assay to identify small molecule agonists of the androgen receptor (AR) signaling pathway in the presence of an antagonist (AID 1259381; calls by dose curve; further: nearly all actives have a fitted effect of over 15% in size; further: potency means the concentration at half of the fitted maximal effect). The method in brief: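 Test compounds at 15 concentrations were incubated for 16hr with MDA-kb2 reporter cells in presence of 3.0uM nilutamide (final). Signal: ONE-Glo luciferase luminescence.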
Sequence of Androgen receptor (Homo sapiens) (P10275 whole entry, looked up): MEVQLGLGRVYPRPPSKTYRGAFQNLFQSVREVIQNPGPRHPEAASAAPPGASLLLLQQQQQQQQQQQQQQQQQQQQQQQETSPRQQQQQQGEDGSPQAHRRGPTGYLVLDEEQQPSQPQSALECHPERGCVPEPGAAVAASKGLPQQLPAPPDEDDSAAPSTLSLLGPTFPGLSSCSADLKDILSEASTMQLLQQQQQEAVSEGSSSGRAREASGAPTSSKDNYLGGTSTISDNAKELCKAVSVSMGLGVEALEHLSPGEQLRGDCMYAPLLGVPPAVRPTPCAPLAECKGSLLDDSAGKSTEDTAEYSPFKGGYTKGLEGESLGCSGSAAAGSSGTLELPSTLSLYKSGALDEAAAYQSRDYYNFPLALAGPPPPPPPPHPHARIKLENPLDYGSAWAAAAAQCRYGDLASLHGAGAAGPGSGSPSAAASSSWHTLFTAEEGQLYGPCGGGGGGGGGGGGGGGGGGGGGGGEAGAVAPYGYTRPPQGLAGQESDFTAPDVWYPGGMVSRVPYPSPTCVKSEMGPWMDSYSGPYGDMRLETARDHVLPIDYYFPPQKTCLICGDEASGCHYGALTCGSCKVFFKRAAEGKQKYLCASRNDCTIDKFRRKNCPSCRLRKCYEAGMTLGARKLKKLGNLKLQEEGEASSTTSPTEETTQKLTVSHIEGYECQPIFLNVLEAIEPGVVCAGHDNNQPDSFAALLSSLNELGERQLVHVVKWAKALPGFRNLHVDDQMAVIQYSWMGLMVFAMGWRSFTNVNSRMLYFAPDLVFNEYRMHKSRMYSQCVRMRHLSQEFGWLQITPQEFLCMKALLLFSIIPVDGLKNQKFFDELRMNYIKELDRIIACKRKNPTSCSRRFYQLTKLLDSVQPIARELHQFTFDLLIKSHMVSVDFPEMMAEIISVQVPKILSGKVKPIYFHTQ

Several values for one entry are separate records, joined by “and”; a condition that tells them apart may be missing. Equal values may be shown once. Records with an inconclusive call do not appear. Some structures have more than one record in an assay (separate samples or runs), and their calls can disagree. Activity calls are given as the source filed them. Unless noted, the call rests on the fitted dose curve; in most records, active means well fitted curve in the direction sought with a large enough effect in the repeat runs; inconclusive means weak or mixed curves; inactive means no such curve, though single readings can be large; an effect the other way counts as inactive or inconclusive.
On the % scale 0 is the no-effect control and ±100 the full control effect.

Sequence of Estrogen receptor (Homo sapiens) (P03372 whole entry, looked up): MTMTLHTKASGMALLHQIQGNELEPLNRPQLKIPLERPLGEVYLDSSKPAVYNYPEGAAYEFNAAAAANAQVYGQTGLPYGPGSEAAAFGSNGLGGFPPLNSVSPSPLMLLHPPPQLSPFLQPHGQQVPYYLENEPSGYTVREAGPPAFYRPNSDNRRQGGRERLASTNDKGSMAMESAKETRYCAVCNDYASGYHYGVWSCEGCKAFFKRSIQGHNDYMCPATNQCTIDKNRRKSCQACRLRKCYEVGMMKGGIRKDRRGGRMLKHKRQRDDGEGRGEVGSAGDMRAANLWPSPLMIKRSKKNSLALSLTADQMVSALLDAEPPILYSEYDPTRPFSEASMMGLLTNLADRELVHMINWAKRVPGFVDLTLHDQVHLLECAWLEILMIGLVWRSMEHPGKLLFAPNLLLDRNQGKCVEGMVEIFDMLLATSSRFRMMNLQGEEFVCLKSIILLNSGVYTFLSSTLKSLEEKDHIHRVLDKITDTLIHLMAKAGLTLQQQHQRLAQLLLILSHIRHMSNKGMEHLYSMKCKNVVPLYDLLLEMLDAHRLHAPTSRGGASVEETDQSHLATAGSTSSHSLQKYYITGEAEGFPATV

As for `C1COC(NC(C2CC2)C2CC2)=N1`, the outcome in assay [1] was inactive. The Potency result in [2], in assay [3], in assay [4], in assay [5], in assay [6] and in assay [7] was “inactive” throughout. Besides, the Potency result in [8] is “inactive”.
Regarding `CC(C(O)c1ccc(O)cc1)N1CCC(Cc2ccccc2)CC1` (configuration not stated), the outcome in [1] was inactive. Further, the Potency entry in assay [2], in [3], in [4], in [5], in [6] and in assay [8] was “inactive” in each case.
Regarding `CCCCCCCCCCCCCCCCCl`, the figures for the activation in [1] and in [6] were 1.06% [at 19 µM] (inactive) and -0.0791% [at 19 µM] (inactive), respectively. In [2], the activity, negative = inhibition was 9.46% [at 19 µM] (inactive). Further, the activity change, negative = cytotoxicity in [3] is 1.7% [at 19 µM] (inactive); in assay [4], 3.21% [at 19 µM] (inactive); in assay [5], 3.31% [at 19 µM] (inactive); in assay [8], -1.56% [at 19 µM] (inactive). In [9], the cAMP activity change was 0.656% [at 18.9 µM, stronger effect = higher value] (inactive). For the same compound, the activity change, negative = inhibition in assay [7] was -1.34% [at 19 µM] (inactive).
Take `CC(=O)OCC1=C(C(=O)O)N2C(=O)[C@@H](NC(=O)Cc3cccs3)[C@H]2SC1`: in assay [1], the result was inactive. The Potency result in assay [2], in assay [3], in assay [4], in assay [5], in assay [9] and in [7] was “inactive” in each case. Moreover, the Potency entry in assay [8] is “inactive”.
Consider `CC(C)(C)c1ccccc1`, for which the call in assay [1] was inactive. Besides, the Potency entry in assay [2], in [3], in assay [4], in assay [5], in assay [9] and in assay [7] was “inactive” each time. Moreover, the Potency result in assay [8] was “inactive”.
Consider `c1cnc2cc3c(cc2n1)C1CNCC3C1`, for which the outcome in assay [1] was inactive. Also, the Potency result in assay [2], in [3], in assay [4], in assay [5], in assay [6] and in assay [8] was “inactive” throughout.
In the case of `Cc1cc(C(C)(C)C)c(O)c(C(C)(C)C)c1`, the call in assay [1] was inactive. The Potency entry in assay [2], in [3], in assay [4], in assay [5], in assay [9] and in assay [7] was “inactive” each time. Besides, the Potency result in assay [8] was “inactive”.
Consider `CC1COC(=O)O1` (configuration not stated), for which, in assay [1], the compound was called inactive. Further, the Potency result in [3], in assay [4], in assay [10], in [5], in [6] and in assay [9] was “inactive” in each case. Moreover, the Potency entry in [7] and in [8] was “inactive” throughout.
Take `CCOC(=O)C(C)C(C)=O` (configuration not stated): in assay [1], the outcome was inactive. For the same compound, the Potency entry in assay [2], in assay [3], in assay [4], in [5], in assay [7] and in assay [8] was “inactive” each time.
For `COC(=O)c1cccc(C(=O)OC)c1`, in [1], the compound was called inactive. Also, the Potency entry in assay [2], in assay [3], in assay [4], in assay [10], in assay [5] and in assay [6] was “inactive” each time. Also, the Potency entry in assay [8] was “inactive”.
As for `O=c1n(CC2CO2)c(=O)n(CC2CO2)c(=O)n1CC1CO1` (configuration not stated), in [1], the compound was called inactive. For the same compound, the Potency entry in assay [2], in [4], in assay [5], in [6], in assay [9] and in assay [7] was “inactive” throughout. Further, the Potency entry in assay [8] was “inactive”.
On to `O=C(O)Cn1cnnn1`, for which the call in [1] was inactive. The Potency entry in assay [3], in assay [4], in [10], in [5], in assay [6] and in [9] was “inactive” throughout. In addition, the Potency result in assay [7] and in assay [8] was “inactive” each time.
Regarding `Nc1ccc(O)cc1`, the call in assay [1] was inactive. The Potency is 56.6 µM (active) and inactive in assay [3]; 5.04 µM (active) and inactive in assay [10]; 63.5 µM (active) and inactive in assay [5]; 31.8 µM (active) and inactive in assay [8]. Moreover, the Potency entry in assay [4], in assay [6], in assay [9] and in assay [7] was “inactive” throughout.
For the compound `OCC(CO)N[C@H]1C[C@](O)(CO)[C@@H](O)[C@H](O)[C@H]1O`, the compound was classed as inactive in [1]. The Potency result in [2], in [3], in [4], in assay [10], in [5] and in assay [6] was “inactive” throughout. In addition, the Potency entry in assay [7] and in [8] was “inactive” in each case.
With `O=Nc1ccc(Nc2ccccc2)cc1`, the compound was classed as inactive in [1]. Besides, the Potency in assay [2] was 68.6 µM (active); in assay [3], 54.8 µM (active) and 54.5 µM (active); in [4], 61.4 µM (active) and 48.6 µM (active); in assay [5] it was 61.4 µM (active). Also, the Potency entry in assay [10], in [6] and in assay [8] was “inactive” throughout.
For `CC(C)(C)NCC(O)COc1ccccc1OCC1CCCO1` (configuration not stated), the compound was called inactive in [1]. Moreover, the Potency result in [2], in [3], in [4], in assay [5], in assay [6] and in [9] was “inactive” throughout. The Potency entry in assay [7] and in assay [8] was “inactive” each time.
Take `BrC1CCC(Br)C(Br)CCC(Br)C(Br)CCC1Br` (configuration not stated): the result in [1] was inactive. The Potency result in assay [2], in assay [3], in assay [10], in assay [6] and in assay [9] was “inactive” throughout. Besides, the Potency is 30.5 µM (active) and 46.1 µM (active) in [4]; 54.3 µM (active) and 46.1 µM (active) in assay [5].
Consider `CC(C)(C)c1cc(C(C)(C)C)c(O)c(C(C)(C)C)c1`, for which, in assay [1], the result was inactive. For the same compound, the Potency entry in assay [2], in [3], in [5], in assay [6], in [9] and in assay [7] was “inactive” each time. Further, the Potency entry in assay [8] is “inactive”. In addition, the Potency result in [4] is “inactive and 48.6 µM (active)”.
Turning to `COc1ccc(Cc2cnc(N)nc2N)cc1OC`, the compound was called inactive in assay [1]. Moreover, the Potency entry in assay [2], in [3], in assay [4], in assay [10], in [5] and in assay [6] was “inactive” each time. The Potency entry in assay [9], in [7] and in assay [8] was “inactive” each time.
With `C[N+]1([O-])CCOCC1`, the compound was classed as inactive in [1]. For the same compound, the Potency result in assay [2], in [3], in [4], in [5], in [9] and in assay [7] was “inactive” in each case. Also, in [8], the Potency result is “inactive”.
With `CC(=O)C1=C(C)[C@@H]2C[C@@]3(C1)[C@H](C)CC[C@H]3C2(C)C`, the compound was called inactive in assay [1]. For the same compound, the Potency result in assay [2], in assay [3], in assay [4], in assay [5], in assay [6] and in [9] was “inactive” each time. Further, in assay [8], the Potency entry is “inactive”.
Regarding `C=CS(=O)(=O)O`, the outcome in assay [1] was inactive. The Potency entry in assay [2], in assay [3], in assay [4], in assay [5], in [6] and in assay [7] was “inactive” throughout. Also, the Potency result in assay [8] is “inactive”.
